Results from PubChem BioAssay AID1159580 (chemical genetic matrix, 2015).
Screen size: about 5,500 compounds; about 2,000 (36%) were called active. About 18% were inconclusive and are not listed. Cut-off read from the data, not from the text of the source: active = normalized growth mostly below about 0.91 (no sharp cut-off); inconclusive = no clear call, values can overlap the other calls; inactive = mostly above about 0.92. This is one part of the list.

Experiment: chemical genetic growth profiling, strain panel (AID 1159580);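 note: tested at 20 µM; growth read once vehicle control cultures reached saturation at 30 °C; 1 = growth at the plate median or of vehicle wells; lower values mean less growth of the strain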
Settings: growth OD
[1] = S. cerevisiae deletion strains, locus YAL013W, strain DEP1, hits give low values
[2] = S. cerevisiae deletion strains, locus YBR229C, strain ROT2, hits give low values
[3] = S. cerevisiae deletion strains, locus YCL061C, strain MRC1, hits give low values
[4] = S. cerevisiae deletion strains, locus YDL101C, strain DUN1, hits give low values
[5] = S. cerevisiae deletion strains, locus YDL134C, strain PPH21, hits give low values
[6] = S. cerevisiae deletion strains, locus YDR150W, strain NUM1, hits give low values
[7] = S. cerevisiae deletion strains, locus YEL061C, strain CIN8, hits give low values
[8] = S. cerevisiae deletion strains, locus YGR078C, strain PAC10, hits give low values
[9] = S. cerevisiae deletion strains, locus YHR030C, strain SLT2, hits give low values
[10] = S. cerevisiae deletion strains, locus YHR087W, strain rtc3, hits give low values
[11] = S. cerevisiae deletion strains, locus YJL187C, strain SWE1, hits give low values
[12] = S. cerevisiae deletion strains, locus YJR043C, strain POL32, hits give low values
[13] = S. cerevisiae deletion strains, locus YJR075W, strain HOC1, hits give low values
[14] = S. cerevisiae deletion strains, locus YKL190W, strain CNB1, hits give low values
[15] = S. cerevisiae deletion strains, locus YLR039C, strain RIC1, hits give low values
[16] = S. cerevisiae deletion strains, locus YLR058C, strain SHM2 (second series), hits give low values
[17] = S. cerevisiae deletion strains, locus YLR085C, strain ARP6, hits give low values
[18] = S. cerevisiae deletion strains, locus YLR262C, strain YPT6, hits give low values
[19] = S. cerevisiae deletion strains, locus YML094W, strain GIM5, hits give low values
[20] = S. cerevisiae deletion strains, locus YMR219W, strain ESC1, hits give low values
[21] = S. cerevisiae deletion strains, locus YMR263W, strain SAP30, hits give low values
[22] = S. cerevisiae deletion strains, locus YNL153C, strain GIM3, hits give low values
[23] = S. cerevisiae deletion strains, locus YNL298W, strain CLA4 (second series), hits give low values
[24] = S. cerevisiae deletion strains, locus YNL322C, strain KRE1, hits give low values
[25] = S. cerevisiae deletion strains, locus YNR030W, strain Alg12, hits give low values
[26] = S. cerevisiae deletion strains, locus YOL006C, strain TOP1, hits give low values
[27] = S. cerevisiae deletion strains, locus YPL055C, strain LGE1, hits give low values
[28] = S. cerevisiae deletion strains, locus YPL241C, strain CIN2, hits give low values
[29] = S. cerevisiae deletion strains, locus YPR135W, strain CTF4, hits give low values
[30] = S. cerevisiae strains, strain wild type, hits give low values
[31] = S. cerevisiae deletion strains, locus YMR307W, strain GAS1, hits give low values

Measured: normalized growth

COc1cc([N+](=O)[O-])c(OC)cc1SCC(=O)NNC(=O)c1cc(OC)c(OC)c(OC)c1
inactive: [1] 0.982 | [2] 1.01 | [3] 0.981 | [4] 0.968 | [5] 0.991 | [6] 0.942 | [7] 0.941 | [8] 0.978 | S. cerevisiae deletion strains, locus YGR229C, strain SMI1, hits give low values 1.01 | [9] 0.963 | [10] 1.03 | [11] 1.01 | [12] 0.983 | [13] 1.01 | [14] 0.999 | [15] 0.974 | [16] 0.999 | [17] 0.946 | [18] 1.04 | [19] 1.01 | [20] 1.01 | [21] 0.987 | [22] 0.988 | [23] 0.937 | [24] 0.98 | [25] 0.999 | [26] 0.931 | [27] 1.01 | [28] 0.939 | [29] 0.904 | [30] 1.02

COC(=O)Cc1cc(OC)c(OC)cc1[N+](=O)[O-]
active: [10] 1.1 [resistant]
inactive: [1] 1.01 | [2] 0.998 | [3] 1.02 | [4] 1.01 | [6] 1.01 | [7] 0.953 | [8] 1.03 | [9] 1.07 | [11] 0.983 | [12] 1 | [13] 0.997 | [14] 0.978 | [15] 1.16 | [16] 0.991 | [17] 0.982 | [18] 1.15 | [19] 0.997 | [20] 1 | [21] 1 | [22] 1.01 | [23] 0.977 | [24] 1.01 | [25] 0.985 | [26] 0.977 | [27] 0.974 | [28] 1.01 | [29] 1.03 | [30] 0.972

c1ccc(-c2ncc3ccccn23)cc1
inactive: [1] 1.01 | [2] 0.988 | [3] 0.985 | [4] 0.975 | [5] 0.967 | [6] 0.974 | [7] 0.989 | [8] 0.998 | [9] 0.843 | [10] 0.999 | [12] 0.99 | [13] 1.03 | [14] 0.996 | [16] 0.991 | [17] 0.9 | [18] 0.926 | [19] 0.936 | [20] 1.01 | [21] 0.971 | [31] 0.711 | [22] 0.979 | [23] 0.95 | [24] 1.01 | [25] 0.981 | [27] 1.03 | [28] 0.928 | [29] 0.753
active: [15] 0.786 | [26] 0.461

O=[N+]([O-])c1cnc2ccccn12
inactive: [1] 1.02 | [2] 1.01 | [4] 1 | [5] 1.03 | [6] 0.964 | [7] 1 | [8] 1.01 | [9] 1.08 | [10] 1.01 | [11] 0.992 | [12] 1.02 | [13] 1.03 | [14] 1.02 | [15] 1.05 | [16] 1.01 | [17] 1.01 | [18] 1.09 | [19] 0.995 | [20] 1.01 | [21] 1.02 | [31] 1.1 | [22] 1.03 | [23] 1.08 | [24] 1.02 | [25] 1.02 | [27] 1.02 | [28] 1.02 | [29] 1.11
